The campaign covered roughly 5,500 compounds. About 2,000 (36%) were called active. Not shown: some 18% with an inconclusive outcome. No stated cut-off is given here; in the data, active means normalized growth mostly below about 0.91 (no sharp cut-off); inconclusive means no clear call, values can overlap the other calls; inactive means mostly above about 0.92. The list shows a part of the results.
Test: chemical genetic growth profiling, strain panel (AID 1159580);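 further: tested at 20 µM; growth read once vehicle control cultures reached saturation at 30 °C; 1 = growth at the plate median or of vehicle wells; lower values mean less growth of the strain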
Settings: growth OD
[1] = S. cerevisiae deletion strains, locus YAL013W, strain DEP1, active compounds read low
[2] = S. cerevisiae deletion strains, locus YDR150W, strain NUM1, active compounds read low
[3] = S. cerevisiae deletion strains, locus YGR078C, strain PAC10, active compounds read low
[4] = S. cerevisiae deletion strains, locus YGR229C, strain SMI1, active compounds read low
[5] = S. cerevisiae deletion strains, locus YHR030C, strain SLT2, active compounds read low
[6] = S. cerevisiae deletion strains, locus YJL095W, strain BCK1, active compounds read low
[7] = S. cerevisiae deletion strains, locus YJR075W, strain HOC1, active compounds read low
[8] = S. cerevisiae deletion strains, locus YMR263W, strain SAP30, active compounds read low
[9] = S. cerevisiae deletion strains, locus YMR307W, strain GAS1, active compounds read low
[10] = S. cerevisiae deletion strains, locus YNL128W, strain TEP1, active compounds read low
[11] = S. cerevisiae deletion strains, locus YNL153C, strain GIM3, active compounds read low
[12] = S. cerevisiae deletion strains, locus YNL322C, strain KRE1, active compounds read low
[13] = S. cerevisiae deletion strains, locus YPL055C, strain LGE1, active compounds read low
[14] = S. cerevisiae deletion strains, locus YPL241C, strain CIN2, active compounds read low
[15] = S. cerevisiae deletion strains, locus YAL040C, strain CLN3, active compounds read low
[16] = S. cerevisiae deletion strains, locus YCL061C, strain MRC1 (second series), active compounds read low
[17] = S. cerevisiae deletion strains, locus YDR363W, strain ESC2, active compounds read low
[18] = S. cerevisiae deletion strains, locus YER002W, strain NOP16, active compounds read low
[19] = S. cerevisiae deletion strains, locus YHR079C, strain IRE1, active compounds read low
[20] = S. cerevisiae deletion strains, locus YJR066W, strain TOR1, active compounds read low
[21] = S. cerevisiae deletion strains, locus YLR113W, strain HOG1, active compounds read low
[22] = S. cerevisiae deletion strains, locus YNL175C, strain NOP13, active compounds read low
[23] = S. cerevisiae deletion strains, locus YNL183C, strain NPR1, active compounds read low
[24] = S. cerevisiae deletion strains, locus YNL197C, strain WHI3, active compounds read low
[25] = S. cerevisiae deletion strains, locus YNL224C, strain SQS1, active compounds read low
[26] = S. cerevisiae deletion strains, locus YOR083W, strain WHI5 (second series), active compounds read low
[27] = S. cerevisiae deletion strains, locus YOR231W, strain MKK1, active compounds read low
[28] = S. cerevisiae deletion strains, locus YPL256C, strain CLN2, active compounds read low

Measured: normalized growth

CC(=O)c1c(O)c(C)c(O)c2c1oc1c(C(C)=O)c(O)c(C)c(O)c12
inactive: [1] 1 | S. cerevisiae deletion strains, locus YBR021W, strain FUR4, active compounds read low 0.991 | S. cerevisiae deletion strains, locus YBR229C, strain ROT2, active compounds read low 0.981 | S. cerevisiae deletion strains, locus YCL029C, strain bik1, active compounds read low 0.961 | S. cerevisiae deletion strains, locus YDL035C, strain GPR1, active compounds read low 0.942 | S. cerevisiae deletion strains, locus YDL074C, strain BRE1, active compounds read low 0.963 | S. cerevisiae deletion strains, locus YDL101C, strain DUN1, active compounds read low 0.98 | S. cerevisiae deletion strains, locus YDL134C, strain PPH21, active compounds read low 0.981 | S. cerevisiae deletion strains, locus YDL192W, strain arf1, active compounds read low 0.934 | [2] 0.988 | S. cerevisiae deletion strains, locus YDR162C, strain NBP2, active compounds read low 0.979 | S. cerevisiae deletion strains, locus YDR318W, strain mcm21, active compounds read low 0.934 | S. cerevisiae deletion strains, locus YDR388W, active compounds read low 0.966 | S. cerevisiae deletion strains, locus YEL061C, strain CIN8, active compounds read low 0.98 | S. cerevisiae deletion strains, locus YER110C, active compounds read low 0.976 | S. cerevisiae deletion strains, locus YER155C, strain BEM2, active compounds read low 0.973 | S. cerevisiae deletion strains, locus YER167W, strain BCK2, active compounds read low 0.963 | S. cerevisiae deletion strains, locus YGL078C, strain dbp3, active compounds read low 0.987 | S. cerevisiae deletion strains, locus YGL086W, strain mad1, active compounds read low 0.993 | S. cerevisiae deletion strains, locus YGL248W, strain PDE1, active compounds read low 0.973 | [3] 0.943 | S. cerevisiae deletion strains, locus YGR135W, strain pre9, active compounds read low 0.954 | [4] 0.901 | S. cerevisiae deletion strains, locus YGR252W, strain gcn5, active compounds read low 0.906 | [5] 0.961 | S. cerevisiae deletion strains, locus YHR079C, strain IRE1 (second series), active compounds read low 0.953 | S. cerevisiae deletion strains, locus YHR094C, strain hxt1, active compounds read low 0.978 | S. cerevisiae deletion strains, locus YHR129C, strain ARP1, active compounds read low 0.975 | S. cerevisiae deletion strains, locus YHR200W, strain rpn10, active compounds read low 0.938 | S. cerevisiae deletion strains, locus YIL066C, strain RNR3, active compounds read low 0.924 | S. cerevisiae deletion strains, locus YIL073C, strain SPO22, active compounds read low 0.942 | S. cerevisiae deletion strains, locus YIL125W, strain kgd1, active compounds read low 0.983 | S. cerevisiae deletion strains, locus YIR030C, strain dcg1, active compounds read low 0.952 | [6] 0.909 | S. cerevisiae deletion strains, locus YJL134W, strain LCB3, active compounds read low 0.977 | S. cerevisiae deletion strains, locus YJL168C, strain set2, active compounds read low 0.968 | S. cerevisiae deletion strains, locus YJL187C, strain SWE1 (second series), active compounds read low 0.944 | S. cerevisiae deletion strains, locus YJR043C, strain POL32, active compounds read low 0.926 | [7] 0.974 | S. cerevisiae deletion strains, locus YKL009W, strain mrt4, active compounds read low 0.944 | S. cerevisiae deletion strains, locus YKL068W, active compounds read low 0.995 | S. cerevisiae deletion strains, locus YKL085W, strain MDH1 (second series), active compounds read low 0.982 | S. cerevisiae deletion strains, locus YKL085W, strain MDH1, active compounds read low 0.982 | S. cerevisiae deletion strains, locus YKL190W, strain CNB1, active compounds read low 0.988 | S. cerevisiae deletion strains, locus YLR039C, strain RIC1, active compounds read low 0.722 | S. cerevisiae deletion strains, locus YLR058C, strain SHM2, active compounds read low 0.966 | S. cerevisiae deletion strains, locus YLR102C, strain apc9, active compounds read low 0.979 | S. cerevisiae deletion strains, locus YLR262C, strain YPT6, active compounds read low 0.827 | S. cerevisiae deletion strains, locus YLR268W, strain sec22, active compounds read low 0.906 | S. cerevisiae deletion strains, locus YLR330W, strain CHS5, active compounds read low 0.983 | S. cerevisiae deletion strains, locus YLR342W, strain FKS1 (second series), active compounds read low 0.882 | S. cerevisiae deletion strains, locus YLR371W, strain rom2, active compounds read low 0.979 | S. cerevisiae deletion strains, locus YLR418C, strain cdc73, active compounds read low 0.9 | S. cerevisiae deletion strains, locus YML016C, strain PPZ1, active compounds read low 0.975 | S. cerevisiae deletion strains, locus YML124C, strain tub3, active compounds read low 0.964 | S. cerevisiae deletion strains, locus YMR078C, strain ctf18, active compounds read low 0.966 | S. cerevisiae deletion strains, locus YMR223W, strain ubp8, active compounds read low 0.921 | [8] 0.957 | [9] 0.901 | S. cerevisiae deletion strains, locus YNL067W, strain RPL9B, active compounds read low 0.961 | [10] 0.972 | [11] 0.986 | S. cerevisiae deletion strains, locus YNL233W, strain BNI4, active compounds read low 0.943 | S. cerevisiae deletion strains, locus YNL250W, strain rad50, active compounds read low 0.977 | S. cerevisiae deletion strains, locus YNL271C, strain bni1, active compounds read low 0.985 | S. cerevisiae deletion strains, locus YNL298W, strain CLA4, active compounds read low 0.958 | S. cerevisiae deletion strains, locus YNL307C, strain MCK1, active compounds read low 0.941 | [12] 0.989 | S. cerevisiae deletion strains, locus YOL006C, strain TOP1, active compounds read low 0.921 | S. cerevisiae deletion strains, locus YOL012C, strain htz1 0.749 | S. cerevisiae deletion strains, locus YOL147C, strain pex11, active compounds read low 0.958 | S. cerevisiae deletion strains, locus YOR061W, strain CKA2, active compounds read low 0.963 | S. cerevisiae deletion strains, locus YOR069W, strain VPS5, active compounds read low 0.988 | S. cerevisiae deletion strains, locus YOR136W, strain idh2, active compounds read low 0.967 | S. cerevisiae deletion strains, locus YOR144C, strain elg1, active compounds read low 0.971 | S. cerevisiae deletion strains, locus YOR184W, strain ser1, active compounds read low 0.88 | S. cerevisiae deletion strains, locus YOR316C, strain cot1, active compounds read low 0.972 | [13] 0.95 | [14] 0.962 | S. cerevisiae deletion strains, locus YPR119W, strain clb2, active compounds read low 0.971 | S. cerevisiae deletion strains, locus YPR141C, strain kar3, active compounds read low 0.985 | S. cerevisiae deletion strains, locus YPR163C, strain tif3, active compounds read low 0.98 | S. cerevisiae deletion strains, locus YPR167C, strain met16, active compounds read low 0.974 | S. cerevisiae deletion strains, strain wtn01, active compounds read low 0.932 | S. cerevisiae strains, strain wild type, active compounds read low 0.954
active: S. cerevisiae deletion strains, locus YDR101C, strain arx1, active compounds read low 0.918 | S. cerevisiae deletion strains, locus YDR502C, strain sam2, active compounds read low 0.91 | S. cerevisiae deletion strains, locus YKR001C, strain vps1, active compounds read low 0.638 | S. cerevisiae deletion strains, locus YML032C, strain rad52, active compounds read low 0.891 | S. cerevisiae deletion strains, locus YNR052C, strain pop2, active compounds read low 0.852

Nc1nc2ccc(OC(F)(F)F)cc2s1
inactive: [1] 0.937 | [15] 0.985 | [16] 0.979 | [2] 0.954 | [17] 0.943 | [18] 0.979 | [5] 1.02 | [19] 1.02 | [6] 0.961 | [20] 0.956 | [7] 0.918 | [21] 0.94 | [8] 0.988 | [22] 0.975 | [23] 0.944 | [24] 0.988 | [25] 0.979 | [26] 0.938 | [27] 0.999 | [28] 1.02
active: [9] 0.856 | [13] 0.829

OCc1ccc(-c2nn(Cc3ccccc3)c3ccccc23)o1
active: [4] 0.841
inactive: [1] 0.925 | [15] 1.06 | [16] 1 | [2] 1.02 | [17] 1.01 | [18] 0.988 | [3] 0.986 | [8] 0.991 | [22] 0.977 | [24] 0.972 | [25] 0.981 | [26] 0.95 | [14] 1.02

CN(C)CCCOc1nn(Cc2ccccc2)c2ccccc12
inactive: [5] 0.972 | [19] 0.968 | [6] 0.979 | [20] 0.954 | [21] 0.956 | [23] 0.922 | [27] 0.967 | [28] 0.991

O=C(O)c1nn(Cc2ccc(Cl)cc2Cl)c2ccccc12
inactive: [1] 1 | [15] 1.05 | [16] 0.99 | [2] 1.02 | [17] 0.972 | [18] 0.956 | [4] 1.03 | [7] 1.02 | [8] 1 | [10] 0.969 | [11] 1.02 | [22] 0.935 | [24] 0.964 | [25] 0.996 | [12] 0.998 | [26] 0.994

From PubChem BioAssay AID1159580 (chemical genetic matrix, 2015)
